Source: PubChem BioAssay
LGR2 inh: inhibitors of bursicon-induced LGR2 CRE-luciferase signal, primary screen, cell-based, HEK293, CRE-luciferase reporter, bursicon stimulation. Drosophila bursicon receptor LGR2 (rickets). bursicon-stimulated, 4 h. inhibition, % at 9.99 µM. 380,000 compounds, 0.35% hits. AID 720647, 2013;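 active means drop in luminescence signal, shown as inhibition above about 50% in the replicate tests, limit read from the data, passing the limit was not always enough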;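 further: agonist challenge used bursicon conditioned medium at about half maximal strength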
SENP8 block-1: SENP8 protease inhibitors, primary screen, biochemical, luminescence; Sentrin-specific protease 8 (Homo sapiens), Q96LD8; purified SENP8, Z-RLRGG-aminoluciferin cleavage; inhibition, % at 10 µM; 330,000 compounds, 1.2% hits; AID 2540, 2010; in the data active means inhibition above about 50%
Target sequence (Q96LD8 whole entry, looked up): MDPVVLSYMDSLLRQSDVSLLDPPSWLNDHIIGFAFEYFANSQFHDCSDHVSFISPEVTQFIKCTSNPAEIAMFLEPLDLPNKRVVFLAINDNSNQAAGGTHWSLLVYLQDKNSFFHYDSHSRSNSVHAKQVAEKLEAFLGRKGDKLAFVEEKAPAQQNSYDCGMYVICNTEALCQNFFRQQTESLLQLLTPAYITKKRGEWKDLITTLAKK
SENP7 block: SENP7 protease inhibitors, primary screen, biochemical, luminescence, uHTS. Sentrin-specific protease 7 (Homo sapiens), Q9BQF6. recombinant SENP7, Z-RLRGG-aminoluciferin luminescence, 40 min. inhibition, % at 5 µM. 330,000 compounds, 1.5% hits. AID 434973, 2010;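 active means inhibition above about 50% at the single test dose, limit read from the data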
SENP6 inh: SENP6 protease inhibitors, primary screen, biochemical, luminescence, uHTS | inhibition, % at 10 µM | AID 2599, 2010 | 330,000 compounds, 1.8% hits | Sentrin-specific protease 6 (Homo sapiens), Q9GZR1 | Recombinant SENP6 catalytic domain, aminoluciferin luminescence;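 active means inhibition above about 50% at the single tested dose, limit read from the data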
Target sequence (Q9GZR1 628-1112 limits assumed): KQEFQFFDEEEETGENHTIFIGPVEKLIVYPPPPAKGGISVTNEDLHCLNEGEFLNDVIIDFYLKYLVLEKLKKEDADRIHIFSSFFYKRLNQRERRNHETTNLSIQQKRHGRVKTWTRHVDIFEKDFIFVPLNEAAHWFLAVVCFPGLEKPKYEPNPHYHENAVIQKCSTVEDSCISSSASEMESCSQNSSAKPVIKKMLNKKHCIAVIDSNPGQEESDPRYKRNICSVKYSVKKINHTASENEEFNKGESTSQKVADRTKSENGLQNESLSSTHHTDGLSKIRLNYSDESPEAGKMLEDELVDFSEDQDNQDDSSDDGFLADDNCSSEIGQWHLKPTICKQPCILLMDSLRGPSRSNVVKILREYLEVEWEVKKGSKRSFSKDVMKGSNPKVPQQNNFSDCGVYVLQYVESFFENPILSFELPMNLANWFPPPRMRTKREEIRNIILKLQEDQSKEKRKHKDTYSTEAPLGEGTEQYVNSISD
SENP8 block-2: human SENP8 protease inhibitors, primary screen, biochemical, fluorescence, Nedd8 protein substrate, uHTS; recombinant SENP8; inhibition, % at 20 µM; 360,000 compounds, 0.64% hits; AID 602440, 2012; in the data active means inhibition mostly above about 40%, no sharp cut-off; inactive means mostly below about 27%
HSP90 refold inh: HSP90 inhibitors, primary screen, cell lysate, luminescence; Heat shock protein HSP 90 (rabbit reticulocyte lysate; luciferase refolding); Rabbit reticulocyte lysate, luciferase refolding luminescence, 3 h; inhibition, % at 5.6 µM; 290,000 compounds, 0.91% hits; AID 1789, 2009;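 active means inhibition above the screen-wide mean plus 3 SD, computed separately per campaign, cut at about 16% in these data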;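 further: inhibitors lower the luminescence because luciferase stays unfolded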
A number is an active result; i = inactive; nt = no result given. A selection: hits, their analogues and other compounds. The true share with any hit is near 2.3%.

SMILES | LGR2 inh | SENP8 block-1 | SENP7 block | SENP6 inh | SENP8 block-2 | HSP90 refold inh
CC(=O)N(C)C[C@@H]1Oc2ncc(C#CCc3ccccc3)cc2C(=O)N([C@@H](C)CO)C[C@@H]1C | i | nt | nt | nt | nt | nt
COC(=O)c1sc2nc(C)cc(C)c2c1N | i | i | i | i | i | i
Cc1ccc2oc(C(=O)Nc3nonc3C)c(C)c2c1 | i | i | i | i | i | i
CC(C)(C)c1cc(N2CCOCC2)n2ncc(-c3ccc(Cl)cc3)c2n1 | i | i | i | i | i | i
Oc1cccc(C=NCc2ccccc2)c1O | nt | i | i | i | 54 | i
CC1=NN(c2ccccc2)C(=O)/C1=C\C=C1/N(C)c2ccccc2C1(C)C | i | i | i | i | 46.7 | i
c1cc(-c2cccs2)nc(-c2cccs2)c1 | i | i | i | i | i | i
Cc1cc(O)c(C(C)C)cc1C1(c2cc(C(C)C)c(O)cc2C)OC(=O)c2ccccc21 | 70 | i | i | i | i | i
COc1ccc(C(=O)/C(=C/c2cccs2)c2nc3ccccc3o2)cc1 | nt | i | i | i | i | 16.6
C[C@@H]1CN([C@@H](C)CO)C(=O)Cc2cc(NC(=O)Cc3ccccc3)ccc2O[C@@H]1CN(C)C(=O)Nc1cccc2ccccc12 | i | nt | nt | nt | nt | nt
O=C(Cn1ncc(Cl)c(Cl)c1=O)N1CCN(Cc2ccccc2)CC1 | 104 | nt | nt | nt | i | i
Cc1[nH]c(N=Nc2ccccc2)nc1N=Nc1ccccc1 | i | i | i | i | 68 | i
O=C1/C(=C/c2ccccc2[N+](=O)[O-])COc2ccccc21 | 91 | i | i | i | i | i
NC(=O)c1cc([N+](=O)[O-])ccc1NCc1cccc2ccccc12 | i | i | i | i | i | nt
O=C(CN1C(=O)c2ccccc2S1(=O)=O)N1CCCCC1 | i | i | i | i | i | i
O=C(Nc1ccc(F)cc1)N1C[C@@H]2[C@H](c3ccccc31)[C@H](CO)N2C(=O)c1ccncc1 | i | nt | nt | nt | nt | nt
O=C(C[C@H]1CC[C@H]2[C@@H](COC[C@H](O)CN2Cc2ccc(Cl)cc2)O1)NCc1ccccc1Cl | i | nt | nt | nt | nt | nt
COc1ccc(/C=C(\CC(=O)O)c2nc3ccccc3o2)cc1 | i | i | i | i | i | i
Cc1ccc(NC(=O)Nc2cccc(Cl)c2)c(C(=O)O)c1 | i | 73 | 69 | i | i | i
C[C@@H]1CN([C@H](C)CO)C(=O)c2cc(NS(=O)(=O)c3cn(C)cn3)ccc2O[C@H]1CN(C)CC1CC1 | i | nt | nt | nt | nt | nt
Cc1nn(-c2ccccc2)c(Cl)c1/C=N/NC(=O)c1ccn[nH]1 | i | i | i | i | i | 17
O=C1C(=O)c2c(ccc3ccccc23)-c2ccccc21 | i | nt | nt | nt | 99.0 | nt
CC1CCN(c2cc(N3CCC(C)CC3)c([N+](=O)[O-])cc2/C=C(\C#N)c2nn(-c3ccccc3)c(N)c2C#N)CC1 | nt | i | i | i | 60 | i
CC1Oc2ccccc2C(=O)N(CC(=O)c2ccc3c(c2)OCCO3)C1=O (stereo not drawn) | i | i | i | i | i | i
COc1ccc(CNC(=O)N2CCc3ccccc3C2)cc1Cl | i | i | i | i | i | 16
SMILES | LGR2 inh | SENP8 block-1 | SENP7 block | SENP6 inh | SENP8 block-2 | HSP90 refold inh
O=C(C1=C[C@@H](c2coc3ccccc3c2=O)C[C@@H](OCCCCO)O1)N1CCN(Cc2ccc3c(c2)OCO3)CC1 | i | i | i | i | i | 16.8
COc1cccc(-c2[nH]nc3c2C(c2ccsc2)C(C#N)=C(N)O3)c1 (stereo not drawn) | nt | i | i | i | i | 16
FC(F)(F)c1ccc2c(c1)C1C=CCC1C(c1ccncc1)N2 (stereo not drawn) | i | nt | nt | nt | 44 | i
O=C1CC(=O)N(c2ccccc2)c2ccccc21 | nt | i | i | i | i | i
COc1cccc(CN2CC3(C2)CN(C(=O)C2CC2)[C@H](CO)c2c3c3ccc(OC)cc3n2C)c1 | i | nt | nt | nt | nt | nt
O=C(O)c1ccc(-c2nc(-c3ccccc3)cs2)cc1 | i | 92.0 | 89.1 | 97.1 | i | i
CCc1cnc(N2[C@H](C#N)[C@@H](c3ccc(C#CC(C)C)cc3)[C@@H]2CO)s1 | i | nt | nt | nt | nt | nt
C[C@@H]1CN([C@@H](C)CO)C(=O)Cc2cc(N(C)C)ccc2O[C@H]1CN(C)C | i | nt | nt | nt | nt | nt
CC(C)NC(=O)Nc1ccc2c(c1)C(=O)N([C@@H](C)CO)C[C@@H](C)[C@H](CN(C)Cc1ccc(C(F)(F)F)cc1)OCCCC[C@H](C)O2 | i | nt | nt | nt | nt | nt
CC1=NN(c2ccccc2)C(=O)/C1=C\C=C\c1ccccc1 | i | i | i | i | i | i
Cn1cc(/C=C2\SC(=S)N(NC(=O)c3ccccc3Cl)C2=O)c2ccccc21 | i | nt | nt | nt | 43.9 | i
COC(=O)c1ccccc1NC(=O)COC(=O)c1ccccc1N=Nc1ccc(N(C)C)cc1 | i | i | i | i | 42 | i
CO[C@H]1CN(C)C(=O)c2ccc(NC(C)=O)cc2OC[C@H](C)N(Cc2cccnc2)C[C@@H]1C | i | nt | nt | nt | nt | nt
N#C[C@H]1[C@@H](c2ccccc2C2=CCCCC2)[C@@H](CO)N1C(=O)NC1CCCCC1 | i | nt | nt | nt | nt | nt
CCS(=O)(=O)NC[C@@H]1[C@@H](c2ccccc2)[C@@H](CO)N1CC1CCCCC1 | i | nt | nt | nt | nt | nt
O=C(C[C@@H]1C[C@@H]2c3cc(NC(=O)c4ccc5c(c4)OCO5)ccc3O[C@@H]2[C@@H](CO)O1)NCc1ccc(Oc2ccccc2)cc1 | 68.1 | nt | nt | nt | nt | nt
Cc1occc1C(=O)Nc1ccccc1NC(=O)c1ccoc1C | nt | i | i | i | i | i
Oc1ccc(-c2csc(Nc3cccc4ccccc34)n2)cc1O | i | i | i | i | i | i
Oc1c(C=NCc2ccccc2)sc2ccccc12 | i | i | i | i | i | 24
CC1=NN(c2ccccc2)C(=O)/C1=C\c1cc(C)n(C)c1C | i | i | i | i | 44.0 | i
CCOC(=O)c1sc(NC(=S)NC(=O)c2ccc(OC)cc2)nc1C | i | i | i | i | i | 16
C(=N\Nc1nncc2ccccc12)/c1ccccc1 | nt | i | i | i | i | i
O=C(Cn1ncc(Cl)c(Cl)c1=O)N1CCOCC1 | 100 | i | i | i | i | i
Nc1c(C(=O)N2CCOCC2)sc2nc3c(cc12)CCCC3 | 71 | i | i | i | i | i
CNC[C@H](O)c1ccc(O)c(O)c1 | i | i | i | i | 55 | i
